The source made the active and inactive calls.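 The calls were made as follows, unless noted: active = fluorescence slope after compound addition differing from the mean of all screened samples at 99.7% confidence, in either direction; inactive = the rest.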

Test [1] is described as follows: inhibitors of TNFa-induced NFkB p65 translocation, primary screen, imaging, HUVEC, MLSMR starter and 10KST1 sets (AID 438;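 active = inhibition above 20% together with a positive visual image hit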;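 also: compound added about 3h40 before a 20 min TNFalpha stimulation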;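 as to inhibition: signal is the nuclear over cytoplasmic p65 intensity ratio per well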). The conditions noted are these: HUVEC TNFa-induced p65 nuclear translocation; cell count: measured here: nuclei count (cytotoxicity indicator), at 2.08 µM; inhibition: at 2 µM, stronger effect = higher value, 0% TNFa-plus-vehicle, 100% no-TNFa wells.
The nature of test [2]: inhibitors of mutant huntingtin aggregation, primary screen, imaging, exon1htt(103Q)mCFP cells, high-content imaging (AID 483;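 active = visual image review flags a hit and inhibition of aggregation exceeds 20%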;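 also: compound exposure lasted 3 days before fixation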;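 as to nuclei count: percent of the per-plate median nuclei count of sample wells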). The settings on record: exon1htt(103Q)mCFP cell line, aggregate imaging, at 2 µM; inhibition of aggregation: stronger effect = higher value; nuclei count: measured here: cell count, toxicity.
Test [3] is described as follows: inhibitors of E-selectin induction by TNFa, primary screen, imaging, HUVEC, immunofluorescence, MLSMR starter and 10KST1 sets (AID 487;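 active = visually confirmed hit in the image check and inhibition above 20%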;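 as to inhibition: signal is fraction of cell area covered by stained E-selectin grains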;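 as to nuclei count: 100% = median nuclei count of all wells on the same plate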). The settings on record: HUVEC TNFalpha-induced E-selectin immunofluorescence imaging, at 2 µM; inhibition: stronger effect = higher value; nuclei count: measured here: cell number, toxicity.
The target in test [4] is Voltage-gated potassium channel subunit beta-2 (Rattus norvegicus) (UniProt P62483). Put plainly: KvBeta enzyme negative modulators, primary screen, biochemical, NADPH fluorescence (AID 622;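 active = fluorescence slope higher than the sample average by over 3 SD, cut at about -0.22 in these data, passing the limit was not always enough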;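 also: slope of raw intensity against log time taken from 70 to 1610 s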). The conditions noted are these: recombinant KvBeta, 4-cyanobenzaldehyde reduction, at 10 µM, stronger effect = higher value.
Sequence of Voltage-gated potassium channel subunit beta-2 (Rattus norvegicus) (P62483 whole entry, looked up): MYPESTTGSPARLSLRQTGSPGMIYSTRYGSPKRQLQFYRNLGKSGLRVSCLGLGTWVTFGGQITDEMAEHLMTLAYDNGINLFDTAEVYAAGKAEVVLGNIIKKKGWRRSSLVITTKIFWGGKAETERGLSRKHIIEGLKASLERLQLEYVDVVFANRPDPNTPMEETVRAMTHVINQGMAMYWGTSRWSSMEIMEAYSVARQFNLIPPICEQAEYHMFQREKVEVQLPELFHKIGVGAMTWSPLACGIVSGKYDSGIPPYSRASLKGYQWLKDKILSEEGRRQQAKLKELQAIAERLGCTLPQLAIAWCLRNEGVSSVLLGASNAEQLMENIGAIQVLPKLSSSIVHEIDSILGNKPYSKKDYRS
The target is the same in test [5]. The experiment in a line: KvBeta positive modulators, primary screen, biochemical, NADPH fluorescence (AID 623;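 active = NADPH fluorescence slope more negative than the mean of all samples by about 3 SD, 99.7% confidence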;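 also: fluorescence intensity change per second fitted from 20 to 320 s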). The conditions noted are these: Recombinant KvBeta, NADPH fluorescence decrease slope, 10 min; at 10 µM; stronger effect = lower value.
Test [6] deals with Alpha-2C adrenergic receptor (Homo sapiens) (UniProt P18825). Put plainly: modulators of alpha2C/GIRK thallium flux, primary screen, cell-based, HEK293 alpha2C/GIRK1/2 (AID 624).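 Also: slope of fluorescence ratio to pre-addition baseline per second over 15 to 24 s.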 The settings on record: thallium flux BTC fluorescence, at 10 µM, actives lie on both sides.
Sequence of Alpha-2C adrenergic receptor (Homo sapiens) (P18825 whole entry, looked up): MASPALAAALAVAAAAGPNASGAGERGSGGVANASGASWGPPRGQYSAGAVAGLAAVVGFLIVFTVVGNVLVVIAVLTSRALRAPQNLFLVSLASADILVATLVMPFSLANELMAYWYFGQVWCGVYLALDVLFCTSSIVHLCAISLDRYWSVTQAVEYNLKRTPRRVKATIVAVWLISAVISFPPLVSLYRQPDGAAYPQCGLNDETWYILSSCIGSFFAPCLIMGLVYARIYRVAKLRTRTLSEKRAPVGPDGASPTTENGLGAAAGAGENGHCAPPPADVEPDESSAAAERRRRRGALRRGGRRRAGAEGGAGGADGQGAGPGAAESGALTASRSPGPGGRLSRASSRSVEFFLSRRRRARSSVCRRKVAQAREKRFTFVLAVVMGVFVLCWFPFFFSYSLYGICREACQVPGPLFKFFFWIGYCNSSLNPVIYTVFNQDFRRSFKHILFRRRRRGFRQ
Test [7] can be described thus: inhibitors of Sendai virus-induced IRF3 signaling, primary screen, TLR/RLR signaling modifier project, cell-based, Sendai virus stimulus, luciferase, 10K MLSCN set (AID 602276;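 active = inhibition at or above 50% at 10 µM; inactive = inhibition below 50%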;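 also: firefly luciferase from ISG56 promoter only with Renilla not read in this screen; 0% = Sendai virus plus DMSO and 100% = medium plus DMSO without virus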). The conditions noted are these: HEK293 RL24 IRF3 luciferase reporter, at 10 µM, stronger effect = higher value. For orientation: Reporter assays use an easily measured gene product as a stand-in for the process of interest.

The nature of test [8]: inhibitors of poly I:C-induced TLR3 signaling, primary screen, cell-based, poly I:C stimulus, luciferase, 10K MLSCN set (AID 602277;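 active = inhibition of the reporter signal at or above 50%; inactive = inhibition below 50%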). The settings on record: HEK293-TLR3 RL24 IRF3 luciferase reporter, at 10 µM, stronger effect = higher value.

For orientation: inhibition means the change of the read-out against control, counted positive when it falls. Take `COc1ccc(N2CCN(CCNC(=O)CCS(=O)(=O)c3cccc4nsnc34)CC2)cc1`: the cell count in test [1] came to 747. Moreover, the inhibition was -6.4% (inactive) in test [1], 15% (inactive) in test [3], 16.8% (inactive) in test [7] and 15.8% (inactive) in test [8]. For the same compound, the inhibition of aggregation in test [2] is -23% (inactive). For the same compound, the nuclei count in test [2] turned out to be 101%; in test [3], 109%. Besides, in test [4], the fluorescence slope is -0.598 (inactive). In addition, the NADPH fluorescence slope in test [5] is -3.9e-05 (inactive). In test [6], the slope is 0.00466 (inactive).
For the compound `CCOc1ccccc1-n1c(SCC(=O)NC(C)CC)nnc1-c1ccoc1C` (stereo not drawn), in test [1], the cell count was 608. Further, the inhibition in test [1] is -2.4% (inactive); in test [3] it was -47.9% (inactive); in test [7], 18.6% (inactive); in test [8], 17.4% (inactive). Moreover, the inhibition of aggregation in test [2] is -1.9% (inactive). Besides, the nuclei count was 105% in test [2] and 121% in test [3]. Also, the fluorescence slope in test [4] was -0.439 (inactive). For the same compound, in test [5], the NADPH fluorescence slope is -3.6e-05 (inactive). Also, the slope in test [6] is 0.00423 (inactive).
As to `Cc1ccc(-c2cc3nc4c(c(=O)n3[nH]2)CCCC4)cc1`, the cell count in test [1] was 663. For the same compound, the inhibition in test [1] was -11% (inactive); in test [3], -69.9% (inactive); in test [7], -9.26% (inactive); in test [8], -48.6% (inactive). For the same compound, the inhibition of aggregation in test [2] is -8.5% (inactive). Moreover, the results for the nuclei count in test [2] and in test [3] were 73.1% and 119%, respectively. The fluorescence slope in test [4] was -0.454 (inactive). Moreover, the NADPH fluorescence slope in test [5] is 1.7e-05 (inactive). Also, in test [6], the slope is 0.00436 (inactive).
Take `Cc1ccc(-c2nc3ccccc3[nH]2)s1`: the cell count in test [1] came to 362. Further, the inhibition in test [1] was -13.1% (inactive); in test [3], -72.7% (inactive); in test [7], -45.9% (inactive); in test [8], -155% (inactive). In addition, in test [2], the inhibition of aggregation is -2.5% (inactive). The nuclei count in test [2] is 95.2%; in test [3], 101%. In addition, in test [4], the fluorescence slope was -0.277 (inactive). Besides, the NADPH fluorescence slope in test [5] is -1.4e-05 (inactive). Further, in test [6], the slope is 0.00551 (inactive).
Turning to `COC(=O)N1CC(c2ccccc2)CC1=O` (stereo not drawn), the cell count in test [1] was determined as 639. In addition, the inhibition was -0.6% (inactive) in test [1], -61.9% (inactive) in test [3], 7.79% (inactive) in test [7] and 16.7% (inactive) in test [8]. For the same compound, the inhibition of aggregation in test [2] was -22.4% (inactive). Further, the nuclei count in test [2] turned out to be 119%; in test [3] it was 73%. Moreover, in test [4], the fluorescence slope was -0.47 (inactive). The NADPH fluorescence slope in test [5] was -0.000268 (inactive). Moreover, the slope in test [6] was 0.00505 (inactive).
As for `CCOc1ccccc1NC(=O)CN(C)S(=O)(=O)c1cccc2nsnc12`, in test [1], the cell count worked out at 671. The inhibition in test [1] is -16.4% (inactive); in test [3], -141% (inactive); in test [7], 15.8% (inactive); in test [8], 15.6% (inactive). In addition, in test [2], the inhibition of aggregation is -5.6% (inactive). Moreover, the nuclei count in test [2] came to 96.9%; in test [3] it was 119%. In addition, in test [4], the fluorescence slope was -0.329 (inactive). Moreover, in test [5], the NADPH fluorescence slope is -4.9e-05 (inactive). In addition, the slope in test [6] is 0.00417 (inactive).
In the case of `CN(C)S(=O)(=O)c1cccc(C(=O)Nc2cccnc2)c1`, the cell count in test [1] was 294. The inhibition in test [1] was 10.1% (inactive); in test [3] it was -79.6% (inactive); in test [7] it was 16.5% (inactive); in test [8] it was 10.8% (inactive). Besides, in test [2], the inhibition of aggregation is 0% (inactive). The nuclei count came to 103% in test [2] and 128% in test [3]. Further, in test [4], the fluorescence slope was -0.407 (inactive). Moreover, the NADPH fluorescence slope in test [5] is -5.9e-05 (inactive). In test [6], the slope was 0.00527 (inactive).
For the compound `Cc1nc(CCNC(=O)c2ccccc2)cs1`, the cell count in test [1] came out at 347. Moreover, the inhibition is -6% (inactive) in test [1], -51.1% (inactive) in test [3], 9.26% (inactive) in test [7] and -2.39% (inactive) in test [8]. Also, in test [2], the inhibition of aggregation was 4.7% (inactive). The values for the nuclei count in test [2] and in test [3] were 102% and 127%, respectively. Also, the fluorescence slope in test [4] is -0.486 (inactive). In addition, the NADPH fluorescence slope in test [5] was 9.5e-06 (inactive). Also, the slope in test [6] was 0.00492 (inactive).
Take `NC(=O)C(Cc1ccccc1)NS(=O)(=O)c1ccc(N2CCCC2=O)cc1` (stereo not drawn): the cell count in test [1] stood at 570. The inhibition in test [1] is -8.7% (inactive); in test [3], -5.1% (inactive); in test [7] it was 8.09% (inactive); in test [8] it was -25% (inactive). Besides, the inhibition of aggregation in test [2] was 4.5% (inactive). Moreover, the values for the nuclei count in test [2] and in test [3] were 100% and 95.5%, respectively. In test [4], the fluorescence slope was -0.585 (inactive). Also, in test [5], the NADPH fluorescence slope was -4e-05 (inactive). The slope in test [6] was 0.00321 (inactive).
For the compound `O=C(NC1CCN(Cc2ccccc2)CC1)C1CCN(S(=O)(=O)c2cccc3cccnc23)CC1`, the cell count in test [1] was determined as 526. In addition, the inhibition in test [1] is -11.6% (inactive); in test [3] it was -4.4% (inactive); in test [7], -12.5% (inactive); in test [8] it was 8.2% (inactive). The inhibition of aggregation in test [2] was 7.8% (inactive). The nuclei count in test [2] was determined as 83.4%; in test [3] it was 99.2%. Besides, in test [4], the fluorescence slope is -0.561 (inactive). The NADPH fluorescence slope in test [5] is 7.4e-08 (inactive). The slope in test [6] is 0.00666 (inactive).
Take `CSc1nc(N)nc(SCCS(=O)(=O)c2ccc(Cl)cc2)c1C#N`: the cell count in test [1] amounted to 401. Besides, the inhibition was 2.8% (inactive) in test [1], -48% (inactive) in test [3], 5.62% (inactive) in test [7] and 12.8% (inactive) in test [8]. In addition, in test [2], the inhibition of aggregation was 24.9% (inactive). Further, the nuclei count is 95.8% in test [2] and 113% in test [3]. Besides, the fluorescence slope in test [4] is -0.442 (inactive). For the same compound, the NADPH fluorescence slope in test [5] is -2.1e-05 (inactive). Besides, the slope in test [6] was 0.00602 (inactive).
Regarding `Cc1ccc2[nH]c3c(c2c1)CCc1cn[nH]c1-3`, the cell count in test [1] came to 410. The inhibition was 5.1% (inactive) in test [1], 27.4% (inactive) in test [3], -22.4% (inactive) in test [7] and -73.4% (inactive) in test [8]. Further, the inhibition of aggregation in test [2] was -4.7% (inactive). Also, the figures for the nuclei count in test [2] and in test [3] were 71.7% and 105%, respectively. The fluorescence slope in test [4] is -0.481 (inactive). Moreover, in test [5], the NADPH fluorescence slope is -1.8e-05 (inactive). For the same compound, the slope in test [6] is 0.00393 (inactive).
As to `COc1cccc(C2=NOC(C(=O)N3CCN(c4ccccc4)CC3)C2)c1OC` (stereo not drawn), the cell count in test [1] was determined as 471. The inhibition is 15% (inactive) in test [1], 8% (inactive) in test [3], 19% (inactive) in test [7] and 6.35% (inactive) in test [8]. Also, in test [2], the inhibition of aggregation is 6.5% (inactive). Moreover, the nuclei count in test [2] stood at 113%; in test [3], 99.4%. Also, in test [4], the fluorescence slope was -0.536 (inactive). The NADPH fluorescence slope in test [5] was -8.8e-06 (inactive). Further, the slope in test [6] was 0.00606 (inactive).
